# Measured values published in ChEMBL document CHEMBL3988442, “University of Dundee, Small-Polar-MMV Screening Library” (2021).
# Columns and labels:
# [1] = target: T1, Aspartate--tRNA(Asp/Asn) ligase (Mycobacterium tuberculosis (strain ATCC 25618 / H37Rv)) (UniProt P9WFW3); assay: Assay for Asp RNA synthetase-1 from Mycobacterium tuberculosis; type: functional; set-up: scale not given: direction of the effect not stated beside the values; conditions: 30 µM; note: in the data most compounds retested in dose-response had high values
# T1 sequence (whole entry): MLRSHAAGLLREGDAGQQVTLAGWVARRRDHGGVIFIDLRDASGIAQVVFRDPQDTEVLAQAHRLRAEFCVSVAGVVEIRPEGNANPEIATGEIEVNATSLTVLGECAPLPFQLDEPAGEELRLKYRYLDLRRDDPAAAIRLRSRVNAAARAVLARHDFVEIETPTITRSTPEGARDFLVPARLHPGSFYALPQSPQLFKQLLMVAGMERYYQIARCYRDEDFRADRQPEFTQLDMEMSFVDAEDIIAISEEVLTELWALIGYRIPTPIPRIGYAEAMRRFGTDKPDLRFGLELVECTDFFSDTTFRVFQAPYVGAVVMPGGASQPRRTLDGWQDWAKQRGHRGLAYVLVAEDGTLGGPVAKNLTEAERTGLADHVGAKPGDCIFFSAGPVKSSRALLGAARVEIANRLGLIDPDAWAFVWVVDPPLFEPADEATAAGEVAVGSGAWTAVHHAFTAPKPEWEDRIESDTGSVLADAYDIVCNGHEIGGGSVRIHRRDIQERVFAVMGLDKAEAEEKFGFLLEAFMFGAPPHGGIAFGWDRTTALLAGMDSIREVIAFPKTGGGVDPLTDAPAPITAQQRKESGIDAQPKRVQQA
# [2] = target: Shiga toxin 2 (Escherichia coli O157:H7) (UniProt P09385+P09386); assay: E. coli 0.157:H7 Shiga Toxin SOP - stx2 screening assay; type: functional; set-up: scale not given: direction of the effect not stated beside the values; conditions: 30 µM
compound,measurement,setting,value
COc1ccc(CN2CCC3(CC(=O)N(c4cncnc4)C3)C2)cc1 (stereo not drawn),Percent Effect,[1],0.382%
same,Percent Effect,[2],-11.8%
O=C1CC(c2ccsc2)c2sc(C(=O)O)c(-c3ccccc3)c2N1 (stereo not drawn),Percent Effect,[1],1.95%
same,Percent Effect,[2],17.4%
Cc1cnn(CC2CN(CC(=O)N3CCc4ccccc43)CCO2)c1 (stereo not drawn),Percent Effect,[1],-4.75%
same,Percent Effect,[2],-15.5%
Cc1cnn(CC2CN(CC(=O)NCc3ccccn3)CCO2)c1 (stereo not drawn),Percent Effect,[1],-8.24%
same,Percent Effect,[2],-5.07%
Cc1nn(C)c(Cl)c1C1CCCN1C(=O)c1ccc2nncn2c1 (stereo not drawn),Percent Effect,[1],-1.25%
same,Percent Effect,[2],2.44%
CC(C)NC(=O)N1CCC(n2ccc(C(F)(F)F)n2)CC1,Percent Effect,[1],-2.88%
same,Percent Effect,[2],-0.886%
CCc1nnc2n1CCN(CCS(=O)(=O)c1ccccc1)C2,Percent Effect,[1],-3.04%
same,Percent Effect,[2],8.79%
Cc1cnn(CC(C)NCc2csc(-c3cnn(C)c3)n2)c1 (stereo not drawn),Percent Effect,[1],1.91%
same,Percent Effect,[2],-23.5%
CNS(=O)(=O)CCCN1CCCC1c1cc(C)on1 (stereo not drawn),Percent Effect,[1],1.49%
same,Percent Effect,[2],5.74%
CS(=O)(=O)N1CCc2c(cccc2NC(=O)CC(F)(F)F)C1,Percent Effect,[1],5.45%
same,Percent Effect,[2],2.18%
CC(NC(=O)NCCCn1cncn1)c1ccccc1Cl (stereo not drawn),Percent Effect,[1],9.3%
same,Percent Effect,[2],-26.7%
CN(CCn1nc2ccccn2c1=O)CC(=O)NC1CC1,Percent Effect,[1],-5.57%
same,Percent Effect,[2],-5.23%
CCc1n[nH]c(C2CN(CCc3cccs3)CCO2)n1 (stereo not drawn),Percent Effect,[1],-6.83%
same,Percent Effect,[2],-38.7%
CN(C)c1cc(C(=O)N2CCCC(n3cccn3)C2)ccn1 (stereo not drawn),Percent Effect,[1],-2.86%
same,Percent Effect,[2],-7.48%
CN(Cc1ccco1)C(=O)C1CSCN1C(=O)c1cccnc1 (stereo not drawn),Percent Effect,[1],2.02%
same,Percent Effect,[2],13.1%
CC1(C)CC(N2Cc3nc(N)ncc3C2=O)CC(C)(C)N1,Percent Effect,[1],7.13%
same,Percent Effect,[2],-32.6%
COCC1CN(Cc2ccsc2)Cc2nn(C)cc21 (stereo not drawn),Percent Effect,[1],15.7%
same,Percent Effect,[2],-13.1%
Cc1cc2n(n1)CC(CNC1CCN(Cc3ccccc3C)CC1)CN2 (stereo not drawn),Percent Effect,[1],4.64%
same,Percent Effect,[2],-38.1%
Cc1nc(Nc2ncccn2)cc(C2CCCN2C2CCOCC2)n1 (stereo not drawn),Percent Effect,[1],2.13%
same,Percent Effect,[2],-0.835%
